PubChem BioAssay (NCATS)
Records with an inconclusive call do not appear. The source made the active and inactive calls. Calls come from the whole dose curve; as a rule, active = well fitted inhibition curve with a large enough effect; inconclusive = small, poorly fitted or top-dose-only effect; inactive = flat fitted curve, though single readings scatter.

System: NIH3T3
Test: qHTS assay to identify novel small-molecules to repurpose for Merkel cell carcinoma treatment (AID 1296009); note: nearly all actives have a fitted effect of over 60% in size
Details: MCC and control cell lines, CellTiter-Glo viability, 72 h; at 44.8 µM (top of the series) unless noted
Excerpt: MCC is a rare and aggressive neuroendocrine skin cancer with limited treatment options. Approximately 80% of MCCs have the Merkel cell polyomavirus (MCPyV) DNA integrated into the host genome (virus-positive: VP-MCC) and viral oncogenes drive oncogenesis. The remaining MCCs are virus-negative (VN-MCC) and are caused by UV mutagenesis. To identify novel treatments for VP-MCC and/or VN-MCC we screened three VP-MCC cell lines (WAGA, MKL-1, MKL-2), three VN-MCC cell lines (MCC-13, MCC-26, UISO), and four immortalized, non-transformed control cell lines (HaCaT, HEK293T, CRL7250, NIH-3T3) against ~2,400 compounds in the NCGC Pharmaceutical Collection (NPC) and ~1,900 compounds in the Mechanism Interrogation PlatE (MiPE). Using cell viability as a readout (CellTiter-Glo assay) we found both overlapping and distinct drugs that can be repurposed for the treatment of VP-MCC and VN-MCC.
A high-throughput screen was conducted in 1536-well white flat bottom plates (Corning) on a Kalypsys robotic system. Cell lines WAGA, MKL-1, MKL-2, MCC-13, MCC-26, UISO, HaCaT, HEK293T, CRL7250, and NIH-3T3 were screened against 2 small molecule annotated drug libraries NPC and MIPE in dose response (8 and 11 pt. respectively) measuring cell viability after 72 hours of incubation. […] A 1,536 pintool (Kalypsys) was used to transfer 23 nL of compound in DMSO to the 1,536-well assay plates. After 72 hr incubation at 37 degree celsius, 2.5 uL of CellTiter-Glo (Promega) was dispensed into each well using a BiorapTR. Plates were incubated at room temperature for 10 min, transferred to a ViewLux (PerkinElmer) and the luminescence was recorded using an exposure time of 2 seconds. Relative luminescence units (RLUs) were normalized to in-plate controls (no cells as a positive (cytotoxicity) control, DMSO as negative control) and the normalized data was processed using NCATS in-house software.

Row | SMILES | outcome
1 | CC(CCC1C(C(=O)O)=CC(=O)CC1(C)C)O[C@@H]1O[C@H](CO)[C@@H](O)[C@H](O)[C@H]1O (stereo not given in full) | inactive
2 | CC1C(=O)CC2C3C(O)CC(C(=O)O)C12CC3(C)C (stereo not given) | inactive
3 | NC(=O)c1ccc(OCC2NC(=O)C3CCCN3C2=O)cc1 (stereo not given) | inactive
4 | COc1cc(NC(=O)c2ccccn2)ccc1Cl | inactive
5 | N[C@H]1C[C@H]1c1ccc(-c2cccc(O)c2)cc1 | inactive
6 | C#Cc1cnc2[nH]c(=O)n(C(CC)CC)c2n1 | inactive
7 | CCC[C@@H]1C[C@@H](C(=O)N[C@@H]([C@H]2O[C@H](SC)[C@H](O)[C@@H](O)[C@@H]2O)[C@@H](C)O)N(C)C1 | inactive
8 | COC(=O)[C@H](OC(C)=O)[C@H]1C(C)(C)C(=O)[C@H]2CC3=C4CC(=O)O[C@@H](c5ccoc5)[C@]4(C)CCC3[C@@]1(C)C2=O (stereo not given in full) | inactive [at 17.4 µM]
9 | C=C1CC2C3(C)C(O)CC(=O)C(C)(C)C3C(OC(C)=O)C(OC(C)=O)C2(C)C2C(=O)OC(C)(C(=O)OC)C(=O)C12C (stereo not given) | inactive [at 17.4 µM]
10 | COC1CC(OC2CCC3(C)C(=CCC4C3CCC3(C)C(C(C)O)CCC43O)C2)OC(C)C1OC1OC(C)C(OC2OC(COC3OC(COC4OC(CO)C(O)C(O)C4O)C(O)C(O)C3O)C(O)C(O)C2O)C(OC)C1O (stereo not given) | inactive [at 9.27 µM]
11 | C[C@@H]1C[C@H](O[C@@H]2O[C@H](CO[C@@H]3OC[C@](O)(CO)[C@H]3O)[C@@H](O)[C@H](O)[C@H]2O)CC(C)(C)[C@H]1/C=C/[C@@H](C)O | inactive [at 17.4 µM]
12 | C[C@@H](Nc1cc(NS(=O)(=O)N2CCC2)nc(SCc2cccc(F)c2F)n1)[C@@H](O)CO | inactive
13 | C#C[C@]1(O)CC[C@H]2[C@@H]3CCC4=C/C(=N/O)CC[C@@H]4[C@H]3CC[C@@]21CC | inactive
14 | COc1cc(CC(COC2OC(CO)C(O)C(O)C2O)c2cc(/C=C/CO)cc(OC)c2O)ccc1O (stereo not given) | inactive [at 17.4 µM]
15 | O=C(NN1CCCCC1)c1nn(-c2ccc(Cl)cc2Cl)c(-c2ccc(C#Cc3ccc(C(F)(F)F)cc3)s2)c1CNS(=O)(=O)N1CCCC1 | inactive
16 | CCC(C)(O)C(O)C(=O)OCc1ccc(O[C@@H]2O[C@H](CO)[C@@H](O)[C@H](O)[C@H]2O)c(OC)c1 (stereo not given in full) | inactive [at 17.4 µM]
17 | C=C1CCC2C(C)(C(=O)O)CC(O)CC2(C)C1CC/C(C)=C/C(=O)O (stereo not given) | inactive
18 | CC1CCC(=O)CC(O)C(O)CC(=O)O1 (stereo not given) | inactive
19 | CC1CCCC2OC2C(=O)c2c(O)cc(O)cc2CC(=O)O1 (stereo not given) | inactive
20 | CN1C(=O)c2ccccc2-n2c(nc3ccccc3c2=O)[C@@]12O[C@H]2c1ccccc1 | inactive

Row | SMILES | outcome
21 | C[C@@H]1O[C@@H](O[C@H]2[C@H](OC(C#N)c3ccc(O)cc3)O[C@H](CO)[C@@H](O)[C@@H]2O)[C@H](O)[C@H](O)[C@H]1O (stereo not given in full) | inactive [at 17.4 µM]
22 | C[C@@H]1O[C@@H](O[C@H]2[C@H](OC(=O)[C@]34CCC(C)(C)C[C@H]3C3=CCC5[C@@]6(C)CC[C@H](O[C@@H]7O[C@H](CO[C@@H]8OC[C@H](O)[C@H](O)[C@H]8O)[C@@H](O)[C@H](O)[C@H]7O)C(C)(C)C6CC[C@@]5(C)[C@]3(C)C[C@H]4O)OC[C@@H](O)[C@@H]2O)[C@H](O)[C@H](O)[C@H]1O[C@@H]1OC[C@H](O)[C@H](O[C@@H]2OC[C@@H](O)[C@H](O)[C@H]2O)[C@H]1O (stereo not given in full) | inactive [at 9.27 µM]
23 | CNC(=O)Nc1ccc(OC)c(NC(=O)NC(=O)c2cc(F)c(F)cc2Cl)c1 | inactive
24 | CC1=C2C3OC(=O)C(C)C3(O)CCC2(C)CCC1=O (stereo not given) | inactive
25 | CC(=O)O[C@@H]1[C@H](O[C@@H]2O[C@H](CO)[C@@H](O)[C@H](O)[C@H]2O)[C@@H](O[C@@H]2O[C@@H](C)[C@H](O)[C@@H](O[C@@H]3O[C@H](CO)[C@@H](O)[C@H](O)[C@H]3O)[C@H]2O)[C@H](OC(=O)C23CCC4(C)C(=CCC5C6(C)CC(O)C(O[C@@H]7O[C@H](C(=O)O)[C@@H](O)[C@H](O)[C@H]7O)C(C)(C(=O)O)C6CCC54C)C2CC(C)(C)CC3O)O[C@@H]1C (stereo not given in full) | inactive [at 9.27 µM]
26 | CC1[C@@H](O)[C@@H](O)C2[C@]3(C)C(C[C@H]4OC(=O)[C@H](O)[C@]1(O)[C@@]24C)C(C)(O)C[C@H](O)[C@H]3O (stereo not given in full) | inactive [at 17.4 µM]
27 | CC(NCc1ccc(OCc2cccc(F)c2)cc1)C(N)=O (stereo not given) | inactive
28 | C=C(C)[C@@H]1CC[C@](C)(O)[C@@H](OC(=O)c2ccccc2)C1 | inactive
29 | CC(=O)OC1C(O)C(C)=C(CCC(C)CC(=O)O)C2(C)CCCC(C)(C)C12 (stereo not given) | inactive
30 | O=C(O)c1cnn(-c2nc3cc(OC(F)(F)F)c(Cl)cc3[nH]2)c1 | inactive
31 | CC1CCC2C(C)(C)CC(C)(CO)C2(O)C1C(=O)O (stereo not given) | inactive
32 | C=C(C(=O)O)[C@@H]1CC=C2CCC[C@H](C)[C@@]2(C)C1 | inactive
33 | CCOC(=O)c1ccnc(CNCC(=O)N(CC)CCN(C)C)c1 | inactive
34 | COC(=O)[C@H](CC1C=NC=N1)NCC12CC3CC(CC(C3)C1)C2 (stereo not given in full) | inactive
35 | CC1CCC2C(C)(C)C(O)CCC2(C)C12Cc1c(O)cc3c(c1O2)CN=C3N (stereo not given) | inactive
36 | N#CC1C(=O)Nc2scc(-c3ccc(-c4ccccc4O)cc3)c2C1=O (stereo not given) | inactive
37 | COc1cccc(-c2ccc([C@@H](Oc3cc(-c4ccc(C[C@H](N)C(=O)O)cc4)nc(N)n3)C(F)(F)F)cc2)c1 | inactive
38 | Cc1coc2c1CC1OC1(C)CCC1OC1(C)C2 (stereo not given) | inactive
39 | c1ccc(Cc2ncc3c(n2)CCNCC3)cc1 | inactive
40 | CC(=O)O[C@H]1CC[C@@]2(CI)C(=CC[C@@H]3[C@@H]2CC[C@]2(C)[C@@H]([C@H](C)CCCC(C)C)CC[C@@H]32)C1 | inactive [at 9.27 µM]
